These results are taken from PubChem BioAssay AID624169 (The Scripps Research Institute Molecular Screening Center, 2012).

Each structure is given as a SMILES string. The whole screen tested about 360,000 compounds, of which about 2,400 (0.67%) were called active.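 How the source made its calls: active means activation above a run cutoff, the mean activation of all tested compounds plus 3 SD (cut at about 14% in these data); inactive means the rest.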 This excerpt belongs to a sample that is enriched for actives.

Chain of 5-hydroxytryptamine receptor 2A (Mus musculus) (P35363 whole entry, looked up): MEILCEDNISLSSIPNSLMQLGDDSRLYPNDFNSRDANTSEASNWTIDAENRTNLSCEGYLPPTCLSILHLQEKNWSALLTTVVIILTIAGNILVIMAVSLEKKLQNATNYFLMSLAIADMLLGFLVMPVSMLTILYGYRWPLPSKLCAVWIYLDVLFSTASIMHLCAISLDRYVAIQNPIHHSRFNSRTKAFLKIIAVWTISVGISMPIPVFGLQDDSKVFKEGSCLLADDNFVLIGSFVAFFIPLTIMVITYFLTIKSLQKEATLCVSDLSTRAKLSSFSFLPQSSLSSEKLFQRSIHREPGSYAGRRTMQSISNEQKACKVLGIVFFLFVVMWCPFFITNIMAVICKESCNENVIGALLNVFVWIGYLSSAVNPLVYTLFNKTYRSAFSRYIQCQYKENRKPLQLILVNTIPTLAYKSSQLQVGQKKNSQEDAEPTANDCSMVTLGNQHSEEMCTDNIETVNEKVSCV

This test has as its target 5-hydroxytryptamine receptor 2A (Mus musculus) (UniProt P35363). Description: mouse Htr2a agonists via beta-arrestin recruitment, primary screen, cell-based, luminescence (AID 624169).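 Further: 0% = plate median of compound wells and 100% = 30 µM serotonin.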 Conditions: CHO-K1 mHTR2A beta-arrestin complementation, at 7.6 µM, hits give high values, percent of 30 µM serotonin response.
Take `FC(F)(F)COc1nc(N2CCCCC2)nc(N2CCNCC2)n1`: the activation is 25.4% (active). In the case of `Fc1cccc(Cl)c1COc1ccc(-c2nnco2)cc1`, the activation is 0.11% (inactive).

As for `O=C(OCc1nnc(-c2ccccc2)o1)c1ccc2c(c1)C(=O)N(CCc1ccccc1)C2=O`, the activation was 1.62% (inactive). With `CC(C)Cc1oc(C(=O)O)cc1CN`, the activation is -1.78% (inactive).

In the case of `Cc1onc(-c2ccccc2)c1-c1nnc(COC(=O)c2ccc(N(C)C)cc2)o1`, the activation was -6.2% (inactive). Take `CCc1ccc(CN(C)C(=O)C2CCC(=O)N(Cc3cccc(OC)c3)C2)nc1` (stereo not given): the activation is 6.04% (inactive). With `O=C(NCCS(=O)(=O)N1CCN(c2ccc(F)cc2)CC1)c1ccc2c(c1)OCO2`, the activation is 5.83% (inactive). `NCCCC[C@@H]1NC(=O)[C@H](CCC(=O)O)NC(=O)c2cc([N+](=O)[O-])cc(I)c2NCC[C@@H](C(N)=O)NC1=O`: the activation is -1.82% (inactive).

`CC(C)CNC(=S)NNC(=O)c1ccccc1OC(F)F`: the activation is 1.02% (inactive). In the case of `O=C(c1ccco1)N1CCN(Cc2cccc(C(F)(F)F)c2)CC1`, the activation was 11.3% (inactive). As for `O=[N+]([O-])c1cccc(S(=O)(=O)N2CCCCCC2)c1`, the figure is -1.72% (inactive). For `COc1ccc(N2CC(C(=O)NCCN3C(=O)S/C(=C\c4cccnc4)C3=O)CC2=O)c(OC)c1` (stereo not given) the value was 18.4% (active). As to `O=C(O)c1ccc(S(=O)(=O)N2CCC(Cc3ccccc3)CC2)cc1`, the activation was 22.2% (active). For `CN1OC[C@@H]2CN[C@H](c3ccc(-c4ccccc4)cc3)C[C@@H]21` the value was -5.82% (inactive).

With `CCOC(=O)[C@]12CCCC=C1N(Cc1ccc3c(c1)OCO3)C(=O)[C@H](CC(=O)N1CCN(C(=O)c3ccco3)CC1)C2`, the activation is 1.52% (inactive). As for `O=c1[nH]nc(Cc2ccccn2)c2ccccc12`, the figure is 2.3% (inactive); as for `COc1ccc2[nH]c(C)c(CCN(Cc3cccs3)C(=S)Nc3ccccc3OC)c2c1`, 10.5% (inactive); as for `CCOc1cc(CN2CCCC(CO)(Cc3ccc(F)cc3F)C2)ccc1OC` (stereo not given), -5.38% (inactive). With `CC(=O)c1cc(CN2CCC(n3nccc3NC(=O)c3ccccc3Cl)CC2)cs1`, the activation is 1.51% (inactive). For the compound `Cc1nn(C)cc1S(=O)(=O)N1CCN(c2ccc(F)cc2)CC1`, the activation was -4.86% (inactive). Turning to `O=C(c1ccco1)N(Cc1nc2ccccc2c(=O)[nH]1)C1CCCC1`, the activation was 3.03% (inactive). On to `Cc1ccc2cc(CN(c3ccc(C)c(C)c3)S(C)(=O)=O)c(=O)[nH]c2c1`, for which the activation was -0.92% (inactive). As to `COc1nc(NC2CCCCC2)nc(N2CCCCCC2)n1`, the activation is -0.64% (inactive).

Take `Cc1cc(C=O)c(C)n1-c1ccc(NC2CCCCC2)c([N+](=O)[O-])c1`: the activation is 3.39% (inactive). For `CCn1c(SCC(=O)NCC2CCCO2)nc2ccccc21` (stereo not given), the activation is 2.38% (inactive). With `Cc1c(C(=O)NCC2CC2)sc(=O)n1Cc1cccc(F)c1`, the activation is 15% (active). For `O=C(COC(=O)/C=C/c1cccc(Cl)c1)NCCc1ccccc1` the value was -2.95% (inactive); for `CCOCCCNC(=O)C(=O)NCCCOCC`, 0.95% (inactive); for `CC(C)NS(=O)(=O)c1ccc(CCC(=O)N2CCOCC2)cc1`, -3.51% (inactive). For `Cc1ccc(NC(=O)CN(C)Cc2ccc(F)cc2)c([N+](=O)[O-])c1`, the activation was 1.68% (inactive). In the case of `CCCCNc1c(-c2cccc(Sc3ccc(OC)cc3)c2)nc2ccccn12`, the activation was 23.6% (active). Consider `CCOc1ccc(CN(Cc2ccco2)C(c2cccs2)c2nnnn2C(C)(C)C)cc1` (stereo not given), for which the activation was 6.56% (inactive).

Take `COC(=O)c1ccc(CSc2nncn2N)cc1`: the activation was -0.96% (inactive). Regarding `CC(C)c1csc(CN2CCC(CO)(Cc3ccccc3)CC2)n1`, the activation is -5.03% (inactive). Take `Cc1cccc(C(=O)N[C@H](C(=O)NCc2cccs2)C(C)C)c1`: the activation was 5.5% (inactive). In the case of `O=C(c1ccco1)N1CCN(CCOc2ccccc2)CC1`, the activation was 16.4% (active).

Turning to `O=C(OCCOc1ccccc1F)c1cc(S(=O)(=O)N2CCOCC2)ccc1F`, the activation is -6.59% (inactive). Regarding `O=S(=O)(c1ccc(OCC(O)CN2CCN(c3ccccc3Cl)CC2)cc1)N1CCOCC1` (stereo not given), the activation is 22.4% (active). As for `CCOc1ccc(/C(O)=C2\C(=O)C(=O)N(c3ccc(OC)cc3)C2c2ccccc2[N+](=O)[O-])cc1` (stereo not given), the activation was 23.9% (active). Consider `Cc1ccc(CN2CCN(c3ncccn3)CC2)c(C)c1`, for which the activation was 25.6% (active). As for `Cc1cc(C(=O)NNS(=O)(=O)c2ccccc2C(F)(F)F)nn1C(C)(C)C`, the figure is -0.74% (inactive); as for `CC(C)(C)NC(=O)Cn1cnc2cc([N+](=O)[O-])ccc2c1=O`, -0.6% (inactive); as for `CC(C)c1nc(CNC(=O)CC2C(=O)NCCN2Cc2ccoc2)cs1` (stereo not given), 2.97% (inactive). For the compound `CC1CC(=S)Nc2ccccc2N1Cc1ccccc1` (stereo not given), the activation is -4.32% (inactive).

Regarding `Cc1ccc(CC2(C)C(=O)Nc3ccc(OC(F)(F)F)cc32)cc1` (stereo not given), the activation was -3.94% (inactive). With `CN(C)[C@@H]1C(=O)C(C(N)=O)=C(O)[C@@]2(O)C(=O)C3=C(O)c4c(O)ccc(Cl)c4[C@@H](O)[C@H]3C[C@@H]12`, the activation was 15.9% (active). As to `COc1ccc2c(Cl)c(-c3nnco3)sc2c1`, the activation was 15.6% (active). As for `CCn1nnc(NC(=O)c2c(OC)cccc2OC)n1`, the activation was -1.47% (inactive).

Take `Cc1ccc(C(=O)N/C(=C/c2cccs2)C(=O)N2CCCCC2)cc1`: the activation is 19.9% (active).

`COC(=O)c1ccccc1NC(=O)C1CCN(S(=O)(=O)c2cc(OC)ccc2OC)CC1`: the activation is -1.33% (inactive). As for `Cc1cc([N+](=O)[O-])ccc1NC1CCCC1`, the activation was 15.6% (active).

Take `CCOc1ccccc1NS(=O)(=O)c1cc2c3c(c1)C(C)C(=O)N3CCC2` (stereo not given): the activation is 5.3% (inactive). For `Cc1cc(C(=O)OC(C)C(=O)NC2CCCCC2C)c(C)o1` (stereo not given), the activation was 5.88% (inactive). In the case of `CN(N)c1nc(N2CCCC2)nc(N2CCCC2)n1`, the activation was 3.15% (inactive).

Turning to `CC1C(C)N(C(=O)CCl)c2ccccc2N1C(=O)CCl` (stereo not given), the activation was -1.04% (inactive). In the case of `COC(=O)c1ccccc1N=Nc1c(C)[nH][nH]c1=O`, the activation was -4.12% (inactive).

`CC(C)(C)NC(=O)C(=O)NCc1ccncc1`: the activation was -5.23% (inactive). As for `Cc1ccc(C(NC(=O)C2CCN(CCOc3ccc(Cl)cc3Cl)CC2)c2ccccn2)cc1` (stereo not given), the activation is -3.52% (inactive). As to `O=C(c1cccs1)n1nc(NCc2ccccc2)nc1NCc1ccccc1`, the activation was -1.74% (inactive).

As for `CCOC(=O)[C@]12CCCC=C1N(CCC1=CCCCC1)C(=O)[C@H](CC(=O)NCCCCc1ccccc1)C2`, the activation was 3.93% (inactive).

Regarding `COc1cccc(NC(=O)CSc2nnc(-c3cccnc3)o2)c1`, the activation is 14.9% (active). In the case of `Cn1cc(S(=O)(=O)N2CCC(Cc3ccccc3)CC2)c(=O)n(C)c1=O`, the activation is -1.79% (inactive). For the compound `O=C1C2N=NN(CC(=O)N3N=C(c4cccc5ccccc45)CC3c3ccccc3)C2C(=O)N1c1ccccc1` (stereo not given), the activation was 2.13% (inactive). For the compound `C=CCNC(=O)CC12CC3CC(C1)CC(CC(=O)NCC=C)(C3)C2`, the activation is -3.65% (inactive). For `CCCCOCCCNC(=O)C[C@@H]1C[C@@]2(C(=O)OC)CCCCC=C2N(CCC2=CCCCC2)C1=O` the value was -1.53% (inactive). Turning to `COC(=O)[C@@H]1CCCN1C(=O)c1cc(COc2cccc3cccnc23)on1`, the activation was 2.24% (inactive). For the compound `O=C(NNc1cc(Cl)cc(Cl)c1)c1c(F)cccc1Cl`, the activation was 1.49% (inactive). As for `Cc1ccc2nc(-c3ccncc3)cc(C(=O)Nc3ccc(OC(F)F)cc3)c2c1`, the activation is -2.82% (inactive). As for `COc1ccc(NS(=O)(=O)c2cc(NC(=O)CC(=O)c3ccc([N+](=O)[O-])cc3)ccc2C)cc1`, the figure is -2.57% (inactive); as for `COc1ccc(C(=O)C[n+]2ccc(C)cc2)cc1`, -0.16% (inactive); as for `COc1ccccc1/C=C/C(=O)NC(=S)N1CCOCC1`, -0.42% (inactive). In the case of `COCCCN1C(=O)c2ccc(C(=O)Nc3ccc(OC)cc3OC)cc2C1=O`, the activation was 12.7% (inactive). With `COc1ccc(C(=O)c2c(C)oc3cc([N+](=O)[O-])c(O)c([N+](=O)[O-])c23)cc1`, the activation was -5.67% (inactive). On to `CC(C)Oc1ccccc1C(=O)NC(CO)C(=O)O` (stereo not given), for which the activation was 21.6% (active).

On to `COc1ccc(/C=N/NC(=O)Cn2cc(C(F)(F)F)ccc2=O)cc1`, for which the activation is -1.47% (inactive). With `O=C(CSc1nncs1)NC1CCCc2ccccc21` (stereo not given), the activation was -0.06% (inactive).

`CC(C)(C)NC(=O)NC(=O)CN1CCC(Cc2ccccc2)CC1`: the activation is 0.69% (inactive). Consider `CCOC(=O)c1cccc(NC(=O)C2CCN(c3ncnc4c3nc3n4CCCCC3)CC2)c1`, for which the activation was -3.05% (inactive). As to `O=[N+]([O-])c1ccc2oc(-c3cccc(O)c3)nc2c1`, the activation was -2.7% (inactive). For `Cc1cc(NC(=O)/C=C/C(=O)N(CC(=O)NC2CCCC2)c2ccc(F)cc2)no1` the value was 5.36% (inactive). Regarding `CC(=O)OC(C(=O)NCCc1ccccc1)c1cccnc1` (stereo not given), the activation was 3.53% (inactive). For `COc1ccc(NC(=O)CSc2nc(SC)ns2)c(OC)c1`, the activation is 0.26% (inactive). As to `CCOCCOC(=O)C1=C(C)N(C)C(=O)NC1c1ccccc1F` (stereo not given), the activation is 1.37% (inactive). As to `COC(=O)[C@]12CCCCC=C1N(CCC1=CCCCC1)C(=O)[C@H](CC(=O)NCC1CCCCC1)C2`, the activation is 19.2% (active). Regarding `CC(C)NS(=O)(=O)c1ccc(NC(=O)C2CCCCC2)cc1`, the activation is -5.58% (inactive). Regarding `Cc1csc2ncc(C(=O)N(Cc3ccccc3)c3ccccn3)c(=O)n12`, the activation is 0.53% (inactive). As for `c1cnc(N2CCN(c3ccc4ccccc4n3)CC2)nc1`, the figure is -1.28% (inactive). For `CCN(CC(=O)Nc1cccc(S(=O)(=O)N2CCCCC2)c1)Cc1ccccc1` the value was -11.3% (inactive). Take `O=C(CN1CCC(O)(c2cccc(C(F)(F)F)c2)CC1)NCCc1ccccc1`: the activation was -1.29% (inactive).

Consider `O=C(O)C1C2C=CC(O2)C1C(=O)NCCc1cccc(Cl)c1` (stereo not given), for which the activation is 21.1% (active).
